# This is a sample that favours compounds with a hit; in the whole collection about 3.4% have one here.
# PG9 Ab binder: binders of HIV-1 gp120 antibody PG9, primary screen, biochemical, TR-FRET; inhibition, % at 6.7 µM; TR-FRET gp120-PG9 antibody binding; 360,000 tested, 0.43% active; HIV-1 gp120 / PG9 antibody interaction; AID 624416, 2012; in the data active = inhibition above about 8.5%
# FXN GAA850 act: FXN promoter activators, primary screen, cell-based, luciferase luminescence, HEK293 lucGAA850. 360,000 tested, 0.56% active. activation, % at 6 µM. HEK293 lucGAA850 FXN promoter luciferase reporter, 24 h; percent of 10 µM SAHA response. AID 540364, 2011;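 active = activation above the average of all compounds screened plus 3 SD, cutoff fixed separately per campaign, cut at about 7.5% in these data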;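 note: 0% = DMSO wells and 100% = 10 µM SAHA wells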
# AI-2 QS mod: Vibrio harveyi AI-2 quorum sensing modulators, primary screen, JMH597 strain, luminescence/OD600 ratio | Vibrio harveyi JMH597 AI-2 luminescence/OD600 ratio, 9 h; stronger effect = lower value; strain lacks LuxN and CqsS sensors; 0 = neutral-control median | activity change, % at 7.5 µM | 300,000 tested, 0.4% active | AID 2094, 2009; in the data active = activity change below about -75%, passing the limit was not always enough;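 note: luminescence divided by OD600 gain over 9 h not by final OD600 alone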
# SMARCA2 activ: SMARCA2 (BRM) function activators, primary screen, cell-based, luminescence, high throughput; activation, % at 9.1 µM; AID 652017, 2013; MG213 cells, MMTV-luciferase reporter, dexamethasone, overnight; 370,000 tested, 1% active; in the data active = activation above about 7.8%;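 note: 0% = vehicle wells and 100% = reference activator wells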
# HSF1 inh: HSF1 inhibitors in luciferase reporter cells, primary screen, cell-based, NIH3T3, luminescence | NIH3T3-HGL HSE-luciferase, MG132-induced, luminescence 8 h; stronger effect = lower value | activity change, negative = inhibition, % at 7.5 µM (by protocol) | 300,000 tested, 0.77% active | AID 2098, 2009;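 active = more than half of replicate wells show activity change below -50%, luminescence cut by over half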;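 note: luciferase reports HSF-1 transcriptional activity via heat shock element; 0% = median of DMSO wells and -100% = zero luminescence signal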
# HSP90 inh: HSP90 inhibitors, primary screen, cell lysate, luminescence | Heat shock protein HSP 90 (rabbit reticulocyte lysate; luciferase refolding) | Rabbit reticulocyte lysate, luciferase refolding luminescence, 3 h | inhibition, % at 5.6 µM | 290,000 tested, 0.91% active;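 active = inhibition above the screen-wide mean plus 3 SD, computed separately per campaign, cut at about 16% in these data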;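 note: 0% = DMSO wells and 100% = 60 µM geldanamycin wells; inhibitors lower the luminescence because luciferase stays unfolded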
# HSP90 inh confirm: HSP90 inhibitors, confirmation, cell lysate, luminescence | 2,300 tested, 64% active | rabbit reticulocyte lysate, luciferase refolding luminescence, 3 h | AID 1846, 2009 | inhibition, % at 5.9 µM | shares compounds with HSP90 inh; in the data active = inhibition above about 18%;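 note: 0% = vehicle wells and 100% = reference inhibitor wells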
# luciferase ctr: firefly luciferase inhibitors, HSP90 counter-screen, confirmation, artefact control for HSP90 inhibitor project, biochemical, luminescence, triplicate; shares compounds with HSP90 inh; inhibition, % at 5.9 µM; AID 1847, 2009; 2,300 tested, 48% active; purified native firefly luciferase;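 active = inhibition above the mean inhibition of all tested sample wells plus 3 SD, cut at about 10% in these data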;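 note: 0% = DMSO with luciferase and 100% = wells lacking luciferase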
# Target sequence (P08659 whole entry, looked up): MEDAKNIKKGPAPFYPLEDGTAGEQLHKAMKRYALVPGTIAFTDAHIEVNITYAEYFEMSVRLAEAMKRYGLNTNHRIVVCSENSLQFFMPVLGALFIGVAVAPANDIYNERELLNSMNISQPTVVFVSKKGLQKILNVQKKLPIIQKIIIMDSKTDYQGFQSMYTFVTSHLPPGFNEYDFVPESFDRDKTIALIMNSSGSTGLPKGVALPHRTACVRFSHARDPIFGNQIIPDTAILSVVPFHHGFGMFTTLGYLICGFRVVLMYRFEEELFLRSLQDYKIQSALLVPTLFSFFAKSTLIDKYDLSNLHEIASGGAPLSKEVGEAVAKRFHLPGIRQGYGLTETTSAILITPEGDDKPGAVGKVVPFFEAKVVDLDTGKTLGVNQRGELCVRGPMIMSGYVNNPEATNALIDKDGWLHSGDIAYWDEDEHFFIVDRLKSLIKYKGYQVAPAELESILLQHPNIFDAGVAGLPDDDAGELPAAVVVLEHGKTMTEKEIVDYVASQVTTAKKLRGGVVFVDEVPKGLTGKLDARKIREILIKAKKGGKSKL
# PG9 bind confirm: binders of anti-gp120 antibody PG9, confirmation, biochemical, TR-FRET; shares compounds with PG9 Ab binder; TR-FRET PG9 antibody binding; inhibition, % at 6.7 µM; 1,500 tested, 90% active; AID 651571, 2012; in the data active = inhibition above about 9%
# PGV04 Ab binding: binders of control antibody PGV04, counter-screen for PG9 antibody binder project, biochemical, TR-FRET, distinct HIV envelope site | inhibition, % at 6.7 µM | shares compounds with PG9 Ab binder | AID 651604, 2012 | TR-FRET PGV04 antibody-gp120 binding | 1,500 tested, 95% active; in the data active = inhibition above about 9.5%
# PG9 binder DR: small-molecule binders of antibody PG9, dose response, biochemical, TR-FRET, HIV-1 gp120 antibody; shares compounds with PG9 Ab binder; TR-FRET PG9 antibody-gp120 binding inhibition; IC50, µM; 95 tested, under 10 active; AID 651848, 2012; in the data active = IC50 below about 10 µM
# PGV04 DR counter: binders of control antibody PGV04, dose response, counter-screen for PG9 antibody binder project, biochemical, TR-FRET, distinct HIV envelope site; shares compounds with PG9 Ab binder; TR-FRET binding to control antibody PGV04; IC50, µM; 95 tested, 20% active
# PG126 binding DR: binders of control antibody PG126, dose response, counter-screen for PG9 antibody binder project, biochemical, TR-FRET, distinct HIV envelope site; TR-FRET binding to antibody PG126, counterscreen; AID 651939, 2012; shares compounds with PG9 Ab binder; IC50, µM; 95 tested, 20% active
# * = called active by the depositor; i = inactive; · = no result given. Cut-off read from the data, not from the text of the source, unless noted: active = IC50 below about 9 µM; inactive = the rest.
SMILES,PG9 Ab binder,FXN GAA850 act,AI-2 QS mod,SMARCA2 activ,HSF1 inh,HSP90 inh,HSP90 inh confirm,luciferase ctr,PG9 bind confirm,PGV04 Ab binding,PG9 binder DR,PGV04 DR counter,PG126 binding DR
O=C(CSc1nnc(-c2ccccc2)n1-c1ccc(Cl)cc1)Nc1cccc2ccccc12,·,·,·,0,·,·,·,·,·,·,·,·,·
COc1ccc(S[C@]2(C(=O)N3CCOCC3)CC(=O)N[C@@H]2c2ccc(OC)cc2)cc1,·,·,·,-1,·,·,·,·,·,·,·,·,·
COc1ccc2c(c1)CCCN2C(=O)C1CCCN(S(=O)(=O)c2cccs2)C1 (stereo not drawn),·,·,·,1,·,·,·,·,·,·,·,·,·
CCc1ccc(Nc2n[n+](-c3ccccc3)c(-c3ccc(N(CC)CC)cc3)s2)cc1,9.7*,-2,2,-2,5,20*,46*,-18,18*,11*,>67,>67,>67
Cc1ccc2nc(-c3cc(-c4ccccc4)no3)cn2c1,23*,-6,2,0,2,25*,69*,58*,29*,28*,>67,i,>67
O=C(Nc1ccc2c(c1)OCO2)NC1CCN(S(=O)(=O)c2ccc(F)cc2)CC1,·,·,·,-4,·,·,·,·,·,·,·,·,·
CC1(c2nnnn2-c2ccc(F)cc2)CCCC(=O)N1CCc1c[nH]c2ccccc12 (stereo not drawn),·,·,·,-2,·,·,·,·,·,·,·,·,·
O=C(Nc1ccc2ccccc2c1)c1ccc(Cl)cc1,10*,3,15,6,-7,23*,37*,17*,13*,18*,·,·,·

# Screening data deposited in PubChem by several laboratories.
